In PubChem BioAssay AID651551 (Sanford-Burnham Center for Chemical Genomics, 2012) one finds inhibition % (higher = more inhibition) data, which are given here for six compounds.

The assay deals with PEG-3 (UniProt Q6IN02). The experiment in a line: GAPDH versus PEG-3 reporter suppression – cell-based, luminescence, counter-screen for PEG-3 promoter inhibitor project, SAR follow-up (AID 651551). The conditions noted are these: HeLa PEG-Prom / GAPDH luciferase reporter, 6 or 24 h, run 2, 24 h; at 99 µM (top of the series).
Take `Cc1cc(NC(=O)c2cccc(C)c2C)n(-c2nc3ccccc3[nH]2)n1`: the inhibition % (higher = more inhibition) was 24%. For `CCn1cc(C(=O)NCc2ccco2)c(=O)c2cc(S(=O)(=O)N3CCCC3)ccc21`, the inhibition % (higher = more inhibition) stood at 24%. With `O=C(Nc1nc(-c2ccccc2)cs1)c1nn(-c2ccccc2)c(=O)c2ccccc12`, the inhibition % (higher = more inhibition) is 21.2%.

Take `CCCn1nc(C(=O)Nc2nc(-c3ccncc3)cs2)c2ccccc2c1=O`: the inhibition % (higher = more inhibition) is 40.8%.

On to `COCCCNC(=O)c1ccc(Cn2c(=O)c3ccccc3n(Cc3ccccc3C#N)c2=O)cc1`, for which the inhibition % (higher = more inhibition) was 54.9%. The figure for `Cc1nc(NC(=O)c2ccccc2)sc1-c1csc(Nc2ccccc2Cl)n1` is -54.5%.
